Screening data as filed in PubChem.
S-ASM inh – Inhibitors of Secretory Acid Sphingomyelinase (S-ASM): qHTS. Sphingomyelin phosphodiesterase (Homo sapiens), P17405. 340,000 compounds, 0.006% hits. AID 504937, 2011. placental ASM, HMU-PC fluorogenic substrate, 60 min. Potency, µM (series often up to 57.5 µM), usual class: inhibitors
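Steps: dispense placental human ASM, pin compound, wait 10 min at room temperature, add HMU-PC0 substrate at 9 uM final, incubate 60 min at 37 °C, add stop solution raising pH to 10, read fluorescence.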
PLK1 PBD block – qHTS for Inhibitors of PLK1-PDB (polo-like kinase 1 - polo-box domain): Primary Screen. AID 720504, 2013. Serine/threonine-protein kinase PLK1 (Homo sapiens), P53350. Potency, µM, usual class: inhibitors. Plk1 PBD binding of FITC phosphopeptide, fluorescence polarization. 360,000 compounds, 2.8% hits; note: series mostly up to about 57 µM; nearly all actives have a fitted effect of over 65% in size
Target sequence (P53350 whole entry, looked up, the tested form may be a part): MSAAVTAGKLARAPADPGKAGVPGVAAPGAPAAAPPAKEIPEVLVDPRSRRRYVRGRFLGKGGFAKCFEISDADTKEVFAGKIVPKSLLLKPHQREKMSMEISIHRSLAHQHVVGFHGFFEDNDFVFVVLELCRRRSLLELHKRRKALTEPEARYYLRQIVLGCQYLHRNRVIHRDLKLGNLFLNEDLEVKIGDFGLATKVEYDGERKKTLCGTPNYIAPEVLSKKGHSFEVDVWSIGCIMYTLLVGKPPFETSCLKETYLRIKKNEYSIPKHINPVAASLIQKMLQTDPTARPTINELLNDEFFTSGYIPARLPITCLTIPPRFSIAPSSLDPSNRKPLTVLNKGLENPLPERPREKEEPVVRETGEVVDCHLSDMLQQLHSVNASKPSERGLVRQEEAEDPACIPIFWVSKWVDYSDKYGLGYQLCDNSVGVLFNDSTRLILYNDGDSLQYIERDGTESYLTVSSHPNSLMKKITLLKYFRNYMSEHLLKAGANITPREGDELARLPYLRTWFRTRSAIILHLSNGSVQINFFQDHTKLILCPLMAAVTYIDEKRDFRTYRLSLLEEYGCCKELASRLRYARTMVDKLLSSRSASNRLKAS
Pin1 inh – qHTS Assay to Find Inhibitors of Pin1. Peptidyl-prolyl cis-trans isomerase NIMA-interacting 1 (Homo sapiens), Q13526. Pin1 FP peptide displacement, HiFluor488, 10 min. 390,000 compounds, 0.009% hits. Potency, µM (doses to about 115 µM), usual class: inhibitors. AID 504891, 2011; active = well fitted inhibition curve with a large enough effect in the polarisation, with a control signal flat, not every such curve was filed as active; inconclusive = small, poorly fitted or top-dose-only effect, or effect the other way, or a change in a side signal; inactive = no such curve, though single readings can be large or run the other way; the % refers to the polarisation
Target sequence (Q13526 whole entry, looked up): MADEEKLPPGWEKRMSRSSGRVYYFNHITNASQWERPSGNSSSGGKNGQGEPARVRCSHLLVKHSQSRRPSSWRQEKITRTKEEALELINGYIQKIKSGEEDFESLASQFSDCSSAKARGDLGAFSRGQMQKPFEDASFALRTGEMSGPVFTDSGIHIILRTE
VDR inhibitor – Inhibitors of the vitamin D receptor (VDR): qHTS; Vitamin D3 receptor (Homo sapiens), P11473; VDR-SRC2-3 peptide fluorescence polarization, 2 h; Potency, µM, hits mostly inhibitors; 400,000 compounds, 0.93% hits; AID 504847, 2011
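Reagent solutions, kept cold and dark, are dispensed first; compounds are then pinned in at 23 nl, plates briefly spun, and incubated 2 h at ambient temperature. Inhibition of VDR–SRC2-3 peptide binding is read by fluorescence polarization.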
Tb PFK inh – qHTS Assay to Find Inhibitors of T. brucei phosphofructokinase | T. brucei PFK, ADP-Glo luminescence | 330,000 compounds, 0.17% hits | AID 485367, 2010 | Potency, µM (highest dose often 57.5 µM), usual class: inhibitors | ATP-dependent 6-phosphofructokinase (Trypanosoma brucei brucei), O15648; note: nearly all actives have a fitted effect of over 60% in size
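Activity is normalized to no-enzyme wells (full inhibition) and 1.25 nM enzyme wells (no inhibition). Reaction: 0.5 mM F6P, 0.1 mM ATP, 45 min RT, ADP-Glo luminescence; concentration-response curves fitted and classed by quality.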
TDP1 inh – qHTS Assay for Inhibitors of Tyrosyl-DNA Phosphodiesterase (TDP1); Tyrosyl-DNA phosphodiesterase 1 (Homo sapiens), Q9NUW8; recombinant TDP1, AlphaScreen DNA substrate cleavage; Potency, µM (titrated, usually from 130 µM), usual class: inhibitors; 350,000 compounds, 0.28% hits; AID 485290, 2010; note: nearly all actives have a fitted effect of over 40% in size
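Here, a 5' biotin and 3' phosphotyrosine-FITC DNA oligonucleotide reports Tdp1 activity: intact substrate bridges AlphaScreen beads, while cleavage leaves a 3' phosphate and drops signal. All incubations at room temperature.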
TbPYK confirm – qHTS of Trypanosoma Brucei Inhibitors: Confirmatory Assay for Cherry-picked Compounds. shares compounds with PLK1 PBD block. recombinant TbPYK, Kinase-Glo ATP luminescence. Potency, µM (titrated, usually from 76.9 µM), actives largely listed as inhibitors. 890 compounds, 67% hits. AID 720569, 2013; note: nearly all actives have a fitted effect of over 70% in size
TbPYK orthogonal – qHTS of Trypanosoma Brucei Inhibitors: Orthogonal Assay for Cherry-picked Compounds | shares compounds with PLK1 PBD block | recombinant TbPYK, ADP-Glo luminescence, 60 min | Potency, µM (series often up to 76.9 µM), most hits filed as inhibitors | 890 compounds, 62% hits | AID 720584, 2013; note: nearly all actives have a fitted effect of over 75% in size
Numbers stand for hits; i = inactive; ? = inconclusive; nt = no result given; [ ] = another dose, or the depositor's remark. Compounds with a hit are over-represented: about 3.1% of the library has one in this group of screens. Unless noted, calls come from the whole dose curve; as a rule, active = well fitted curve in the direction sought with a large enough effect; inconclusive = small, poorly fitted or top-dose-only effect, or another doubt; inactive = no such curve, though single readings can be large; an effect the other way counts as inactive or inconclusive.

SMILES	S-ASM inh	PLK1 PBD block	Pin1 inh	VDR inhibitor	Tb PFK inh	TDP1 inh	TbPYK confirm	TbPYK orthogonal
CC(C)OC(=O)CSc1nnc(-c2ccncc2)n1N	i	i	i	i	i	i	nt	nt
COc1ccc(C(=O)CSc2nnc(-c3ccco3)c(-c3ccco3)n2)cc1	i	27µM	?	i	i	i	25µM	35µM
CCn1c(C)nc2cc(C(=O)NNC(=O)c3ccc(C)cc3)ccc21	i	i	i	i	i	i	?	?
O=C(N/N=C/c1ccccc1)c1[nH]ncc1Br	i	i	i	i	i	i	i	i
COc1ccc(CNC(=O)c2cccn2-c2nnc(N3CCCC3)s2)c(OC)c1	nt	nt	i	i	nt	i	nt	nt
C[C@@H]1CCCCO[C@H](CN(C)Cc2ccc(Cl)c(Cl)c2)[C@@H](C)CN([C@H](C)CO)C(=O)c2cc(N(C)C)ccc2O1	nt	i	nt	nt	nt	nt	6.3µM	6.3µM
COC(=O)c1ccc2nc(-c3ccco3)c(Cc3ccccc3C(F)(F)F)n2c1	nt	?	nt	nt	nt	nt	?	?
Cc1cc2c(s1)c1cnn(Cc3cc(F)ccc3C)c(=O)c1n2C	nt	nt	i	nt	nt	nt	nt	nt
CN(C)c1cccc(-c2ncc(F)c(N3CCC(C(N)=O)CC3)n2)c1	nt	nt	i	nt	nt	nt	nt	nt
CO/N=C\C(=N\Nc1ccc(OC)cc1)C(=O)c1ccccc1	i	i	i	i	i	i	nt	nt
COC(=O)c1ccc2nc(-c3ccco3)c(Cc3ccc(OC)cc3C)n2c1	nt	27µM	nt	nt	nt	nt	7.1µM	7.9µM
Cc1ccc2sc(NNC(=O)C3COc4ccccc4O3)nc2c1C (stereo not drawn)	i	i	i	i	?	i	?	?
CSCC[C@H](NC(=O)[C@H](Cc1c[nH]c2ccccc12)NC(=O)CNC(=O)[C@H](Cc1ccc(O)cc1)NC(=O)[C@H](C)NC(=O)[C@H](CCC(=O)O)NC(=O)[C@H](CCC(=O)O)NC(=O)[C@H](CCC(=O)O)NC(=O)[C@H](CCC(=O)O)NC(=O)[C@H](CCC(=O)O)NC(=O)[C@H](CC(C)C)NC(=O)[C@H](Cc1c[nH]c2ccccc12)NC(=O)[C@@H]1CCCN1C(=O)CNC(=O)[C@@H]1CCC(=O)N1)C(=O)N[C@@H](CC(=O)O)C(=O)N[C@@H](Cc1ccccc1)C(=O)NCC(=O)O	nt	nt	nt	i	nt	i	nt	nt
COC(=O)C(N)Cc1ccc(O)cc1 (stereo not drawn)	i	i	i	i	i	i	nt	nt
COc1cc(C=C2C(=O)C=CC2=O)ccc1O	nt	5.3µM	nt	nt	nt	nt	1.1µM	1.1µM
O=C(CSc1cccc2cccnc12)N1CCCC1	i	3µM	i	i	i	i	?	?
COc1ccc(N2C(=O)CC(Sc3ncn[nH]3)C2=O)c(OC)c1 (stereo not drawn)	i	30µM	i	i	i	i	?	?
O=c1ccc2c(OCCCCOc3ccccc3)c3ccoc3cc2o1	nt	nt	nt	i	nt	i	nt	nt
OCc1ccccc1-c1nc(NCc2ccccc2)nc2ccsc12	nt	?	nt	nt	nt	nt	?	?
O=C(Nc1cnn(Cc2ccc(Cl)cc2)c1)c1cccs1	i	6.7µM	i	?	i	nt	i	i
Cc1cc(C)n2nc(-c3cccnc3)nc2n1	i	i	i	i	i	i	nt	nt
COC(=O)c1ccc2nc(-c3ccco3)c(Cc3ccc(C)cc3)n2c1	nt	i	nt	nt	nt	nt	20µM	25µM
C#CCOc1c(Br)cc(C2C(C(=O)OC)=C(C)NC3=C2C(=O)c2ccccc23)cc1OCC (stereo not drawn)	nt	nt	i	i	nt	nt	nt	nt
CC(=O)Nc1ccc(C(=O)CSc2nnc(-c3ccc(O)cc3)n2CC2CCCO2)cc1 (stereo not drawn)	i	i	i	i	i	i	16µM	?
COc1ccc(NC(=O)c2c(NC(=O)COc3ccccc3)sc3c2CCCCC3)cc1	nt	nt	i	i	nt	nt	nt	nt
SMILES	S-ASM inh	PLK1 PBD block	Pin1 inh	VDR inhibitor	Tb PFK inh	TDP1 inh	TbPYK confirm	TbPYK orthogonal
COc1ccc(CCNC(=O)CCCn2nc(C)c3sc4ccccc4c3c2=O)c(OC)c1	nt	nt	i	i	nt	i	nt	nt
O=C(Nc1cccc(-n2cnnn2)c1)c1cccc(Cl)c1	i	i	i	i	i	i	nt	nt
Cc1cc2c(s1)c1cnn(Cc3cccc4cccnc34)c(=O)c1n2C	nt	nt	i	nt	nt	nt	nt	nt
CC(=O)Nc1sc(N/N=C\c2ccccc2Cl)nc1-c1cccs1	i	i	i	?	i	i	nt	nt
CCN(CC)S(=O)(=O)c1ccc(C(=O)NC(=S)N(CCC#N)Cc2cccnc2)cc1	i	i	i	i	i	i	13µM	13µM
Cc1ccsc1/C=N/Nc1nc(=O)[nH]nc1C	i	i	i	i	i	i	18µM	i
COC(=O)c1ccc2nc(-c3ccc(F)cc3)c(Cc3ccc(OC)cc3C)n2c1	nt	i	nt	nt	nt	nt	nt	nt
Clc1nc(Nc2ccc(N3CCOCC3)cc2)c2ccccc2n1	i	i	i	i	i	i	nt	nt
COC(=O)C(C(=O)OC)C1c2ccccc2C=C(C)N1C(=O)OC (stereo not drawn)	nt	nt	nt	nt	nt	i[12.3 µM]	nt	nt
O=C(CSc1ccc(-c2ccco2)nn1)c1ccc(F)cc1	i	?	nt	?	i	i	25µM	32µM
CC(=O)N1c2ccc(S(=O)(=O)NCc3ccc(Cl)cc3)cc2CC1C (stereo not drawn)	nt	nt	i	i	nt	i	nt	nt
CCN1C(=O)/C(=C/c2ccc(OCc3ccc(C(=O)O)cc3)c(Cl)c2)NC1=S	i[11.5 µM]	?	i	?	i	nt	nt	nt
C[C@@H]1CCCCO[C@H](CN(C)C(=O)Nc2cccc3ccccc23)[C@@H](C)CN([C@H](C)CO)C(=O)c2cc(N(C)C)ccc2O1	nt	i	nt	nt	nt	nt	3.5µM	7.1µM
O=C(CSc1nnc(-c2ccco2)n1CC1CCCO1)c1ccc(F)cc1 (stereo not drawn)	i	2.7µM	i	i	i	i	?	40µM
FC(F)(F)c1nnc2n1N=C(c1ccccc1)CS2	i	i	i	i	i	nt	nt	nt
CCCN1CNc2c(c(=O)[nH]c(=S)n2CCc2c(OC)cccc2OC)C1	nt	nt	i	i	nt	i	nt	nt
CCc1ccc(CN(C(=O)Nc2cccc(Cl)c2)c2ccccn2)cc1	nt	nt	i	i	nt	i	nt	nt
Cc1ccc(-c2cn3c(n2)sc2cc(C(=O)NCCC4=CCCCC4)ccc23)c(C)c1	nt	nt	i	i	nt	i	nt	nt
O=C1CSC(=S)N1N=Cc1ccccc1O	i	13µM	i	?	nt	nt	13µM	13µM
